This is one part of a sample in which hits are shown more often than they occur.
RE007 growth inh – less growth of the S. pombe RE007 Vpr strain | S. pombe RE007 Vpr strain, BacTiter-Glo ATP luminescence, 24 h | AID 651644 | Potency, µM (highest dose often 92.2 µM), most hits filed as inhibitors | 360,000 tested, 0.21% active; active = well fitted falling curve with a large enough effect; note: nearly all actives have a fitted effect of over 50% in size
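Fission yeast RE007 carrying one integrated HIV-1 vpr copy, seeded at OD 0.01 in PMG+AL medium with 23 nL pinned compound. Grown 24 h at 30 degrees; viability read by BacTiter-Glo luminescence after 5 min.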
LmPK inhibitor – blocks Leishmania mexicana pyruvate kinase activity; Q27686; 290,000 tested, 0.37% active; AID 1721; Potency, µM (top dose mostly 57.5 µM), usual class: inhibitors; purified LmPK, Kinase-Glo ATP luminescence, 1 h
Target sequence (Q27686 whole entry, looked up): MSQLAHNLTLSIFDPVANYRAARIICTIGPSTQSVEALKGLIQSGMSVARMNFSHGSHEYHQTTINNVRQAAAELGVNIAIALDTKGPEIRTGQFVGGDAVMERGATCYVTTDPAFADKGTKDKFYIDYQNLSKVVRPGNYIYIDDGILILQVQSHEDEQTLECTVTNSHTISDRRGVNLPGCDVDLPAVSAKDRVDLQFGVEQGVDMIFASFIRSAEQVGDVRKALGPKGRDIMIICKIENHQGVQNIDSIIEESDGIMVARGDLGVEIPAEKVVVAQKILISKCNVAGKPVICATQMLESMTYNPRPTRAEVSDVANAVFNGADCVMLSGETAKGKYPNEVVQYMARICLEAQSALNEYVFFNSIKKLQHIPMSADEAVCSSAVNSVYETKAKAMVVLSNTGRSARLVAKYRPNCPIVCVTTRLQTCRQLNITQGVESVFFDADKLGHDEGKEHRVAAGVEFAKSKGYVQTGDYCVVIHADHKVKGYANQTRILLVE
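Purified LmPK (0.1 nM) with 0.5 mM PEP and 0.1 mM ADP in imidazole buffer pH 7.2 with MgCl2/KCl, 1 h at room temperature. ATP formed was read by luciferase luminescence and normalized to no-enzyme and uninhibited controls.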
Tb PYK inh – T. brucei pyruvate kinase inhibition. TbPYK enzyme, Kinase-Glo Plus ATP luminescence, 45 min. Potency, µM (series often up to 76.8 µM), actives largely listed as inhibitors. AID 624173. 410,000 tested, 0.12% active. Q57TT1; note: nearly all actives have a fitted effect of over 50% in size
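ADP (130 uM final) triggers the TbPYK reaction after compound addition; incubation is 45 min at room temperature. Kinase-Glo Plus is then added and luminescence imaged. Normalized data are fitted to concentration-effect curves.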
Giardia FBPA inh – blocks Giardia fructose-bisphosphate aldolase activity. AID 2451. purified Giardia FBPA. Potency, µM (top dose mostly 59.6 µM), usual class: inhibitors. 290,000 tested, 0.71% active; note: nearly all actives have a fitted effect of over 55% in size
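Giardia FBPA (40 nM reagent) was preincubated 10 min at RT with compound (up to 57.5 uM final), then substrate plus GAPDH/TPI/NAD/arsenate coupling system with diaphorase/resazurin was added; resorufin fluorescence (525/598 nm) was read after 20 min.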
CHX counter – counter-screen hit for Shiga toxin inhibitors, cycloheximide; cell reporter, cycloheximide protein synthesis inhibition counterscreen; max response, %; 300,000 tested, 12% active; in the data active = max response mostly above about 13%, no sharp cut-off; inactive = mostly below about 14%; note: read at 38.3 µM for the half of the compounds with a filed dose
Shiga inhibitor – blocks Shiga toxin action in Vero cells; inhibition, % at 38.7 µM; Vero cells, Shiga toxin protein synthesis inhibition reporter; 290,000 tested, 9.2% active; in the data active = inhibition mostly above about 28%, no sharp cut-off; inactive = mostly below about 43%
Numbers stand for hits; n = inactive; u = inconclusive; x = no result shown; [ ] = dose if it differs, or a comment. Unless noted, calls come from the whole dose curve; as a rule, active = well fitted curve in the direction sought with a large enough effect; inconclusive = small, poorly fitted or top-dose-only effect, or another doubt; inactive = no such curve, though single readings can be large; an effect the other way counts as inactive or inconclusive.

SMILES	RE007 growth inh	LmPK inhibitor	Tb PYK inh	Giardia FBPA inh	CHX counter	Shiga inhibitor
Nc1ccc(O)c(C(=O)O)c1	x	x	n	3.54µM	x	x
CC(C)(C)CN1CCNC(=O)C1CC(=O)NCCc1cnn(-c2ccccc2)c1 (configuration not stated)	n	n	n	n	12	n
COC(=O)c1ccc(N)c(N=CC2=C(O)CC(C)(C)CC2=O)c1	n	n	n	n	50	19
C/C(=N\NC(=S)Nc1ccccc1)C1Cc2ccccc2C(=O)O1 (configuration not stated)	n	n	n	n	51.1	82.1
CCOC(=O)C1=C(CS(=O)(=O)c2ccc(OC)c(Cl)c2)NC(=O)NC1c1cccc(OC)c1 (configuration not stated)	x	x	n	x	x	x
CC(=O)c1cccc(NC(=O)c2cc3c(s2)-c2c(C)cccc2OC3)c1	x	x	n	x	x	x
CCCn1nnc(NC(=O)c2ccc3ccccc3c2)n1	n	n	n	n	44.4	142.8
O=c1c2c(nc3cc(-c4ccc(F)cc4)[nH]n13)CCC2	n	n	n	n	100.7	99.6
Cc1cc(NC(=O)Cn2c(=O)oc3cc(S(=O)(=O)N4CCCC4)ccc32)ccc1Br	x	x	n	x	x	x
CCN(CC)c1ccc(NC(=O)c2ccc3c(c2)OCO3)c(C)c1	n	n	u	n	16.9	n
Cc1ccc(CCNC(=O)Cn2ncc3c([nH]c4ccc(C)cc43)c2=O)cc1	x	x	n	x	x	x
O=C(Nc1ccccc1)c1cc(-n2cnnc2)ccc1Cl	n	n	n	n	n	n
CC(C)c1ccc(C2=NC(c3ccncc3)=Nc3ccc(F)cc3N2)cc1	x	x	n	x	x	x
CCn1cc(CNC(=O)c2ccc3nc(Cc4ccc(OC)cc4)oc3c2)cn1	n	n	n	n	20	n
COC(=O)c1ccc(CN2C(=O)NC(Cc3c[nH]c4ccccc34)C2=O)cc1 (configuration not stated)	n	n	n	n	37.0	118.1
Cc1cn2c(=O)c(S(=O)(=O)NCc3ccccc3Cl)c(C)nc2s1	x	x	n	x	x	x
O=C(O)Cc1sc(NCCc2ccccc2)nc1-c1ccc(F)cc1	n	n	n	n	n	n
Clc1ccccc1-c1ncc(-c2ccccc2)o1	n	n	n	n	26	x
O=C(Cn1cnc2ccccc21)NCCCN1CCOCC1	n	n	n	n	24	25
CCOC(=O)N1CCC(NC(=O)c2ccc3c(c2)sc2nc(-c4ccccc4)cn23)CC1	n	n	n	n	39	69
CC(C)CC(=O)/C=C/n1c(=S)oc2ccccc21	n	n	n	n	n	n
CC1CCCCN1C(=O)CCc1nnc(Cc2c[nH]c3ccccc23)o1 (configuration not stated)	n	n	n	n	n	n
C=CCc1c(C)nc2c(OC)cccc2c1Cl	n	n	n	n	14	n
CCCN(C(=O)c1cc(S(=O)(=O)N2CCc3ccccc32)cn1C)c1ccc(OCC)cc1	x	x	n	x	x	x
COc1ccc(C(=O)N2CCC(c3nc(-c4ccc(S(=O)(=O)N5CCCC5)cc4)no3)CC2)cc1	x	x	n	x	x	x
SMILES	RE007 growth inh	LmPK inhibitor	Tb PYK inh	Giardia FBPA inh	CHX counter	Shiga inhibitor
O=C(O)/C=C/C(=O)NCCc1ccccc1	n	n	n	n	n	n
CCS(=O)(=O)N1N=C(c2cccc(NS(C)(=O)=O)c2)CC1c1ccccc1 (configuration not stated)	n	n[11.5 µM]	n	n	n	n
Cc1cccc(N2CCN(C3=NC(=O)C(=C4CCCCC4)S3)CC2)c1	n[3.69 µM]	n	x	n	n	n
Cc1cc(=O)[nH]c(SCc2ccccc2)n1	n	n	n	n	n	n
COc1ccc(CCC(=O)Nc2cnc3ccccc3c2)cc1	n	n	n	n	32	79
COc1ccc(C(=O)Nc2nnc(C(F)(F)F)s2)cc1	n	n	n	u	27	98
CCOc1ccc(Nc2nc(N)nc(CCl)n2)cc1	n	n	n	n	43	59
CCn1c(SCC(=O)NC(=O)Nc2ccc3c(c2)OCCO3)nnc1-c1cccs1	n	n	n	n	18	n
CN1c2ccsc2C(O)=C(C(=S)Nc2ccc(F)c(Cl)c2)S1(=O)=O	n	n	n	n	15	n
CC1CCC2(CC1)NC(=O)N(CC(=O)Nc1ccc3c(c1)OCCO3)C2=O (configuration not stated)	n	n	n	n	41.2	70.6
CCC1CCCCN1C(=O)COc1ccc(F)cc1 (configuration not stated)	n	n	n	n	n	n
COc1ccccc1N1CCN(/N=C/c2cc(Br)ccc2F)CC1	n	n	n	n	16.0	n
Cn1c(SCC(=O)c2ccc(F)cc2)nnc1-c1ccccc1Br	x	x	n	x	x	x
COc1ccc(C2CC(=O)N3CN(C4CCCCC4)CSC3=C2C#N)cc1 (configuration not stated)	x	x	22µM	x	x	x
O=C(c1cc(C(F)(F)F)cc(C(F)(F)F)c1)N1CCC2(CC1)CN(c1ccccn1)C2	x	x	n	n	x	x
O=C1C2C(c3ccccc3)CC=CC2C(c2cccc([N+](=O)[O-])c2)N1Cc1ccccc1 (configuration not stated)	x	x	x	n	n	n
O=C(NCc1ccc2c(c1)OCO2)c1ccc2c(c1)OCO2	n	n	n	n	26.3	45.7
NCCCC[C@H](NC(=O)CNC(=O)[C@@H]1CCCN1C(=O)[C@H](Cc1ccc(O)cc1)NC(=O)CN)C(=O)N[C@@H](Cc1ccccc1)C(=O)O	x	x	x	n	n	n
CCCCOc1ccc(CN(CCO)CCO)cc1[N+](=O)[O-]	n	n	n	n	49.9	124.6
Cc1c(C(=O)Nc2cccnc2)oc2ccc(Br)cc12	n	n	n	n	33.6	75.0
O=C(/C=C/c1ccccc1)NC(N1CCOCC1)C(Cl)(Cl)Cl (configuration not stated)	n	n	n	n	29.7	n
CC(=O)Oc1ccc(/C=C/C(=O)CC2OC(Oc3cc(OC(C)=O)c4c(c3)O[C@@H](c3ccc(OC(C)=O)cc3)CC4=O)C(OC(C)=O)C(OC(C)=O)C2OC(C)=O)cc1 (some centres not stated)	x	x	x	n	x	x
COCCNC(=O)/C(C#N)=C/c1ccc(O)cc1	u	12.6µM	u	n	18.8	n
Cc1cc(C)c(OCC(=O)Nc2nc(-c3ccccn3)cs2)c(C)c1	n	n	n	u	n	n
CCOC(=O)c1cc(C(=O)OCC)cc(-n2cc(O)c(C(=O)OCC)n2)c1	n	n	n	x	n	n
CC(=O)Nc1ccc(N=Cc2c(O)c3ccccc3oc2=O)cc1	n	n	n	n	n	n

Screening data as filed in PubChem BioAssay.
